This is part of a sample that, as a whole, favours compounds with a hit. Of some 83,000 tested, about 20% had one in any assay.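 Note: values are percent growth. 100 is the growth of untreated cells, values between 100 and 0 indicate rising inhibition; between -100 and 0 indicates cell death.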 Activity calls are given as the source filed them.
Test system: NCI-H226 lung
Assay: NCI-60 one-dose screen, 48 h (100 = growth as untreated, 0 = no growth, -100 = all killed)
Conditions: 10 µM unless noted
Description: Growth inhibition of the NCI-H226 human Non-Small Cell Lung tumor cell line is measured as a screen for anti-cancer activity. Cells are grown in 96 well plates and exposed to the test compound for 48 hours. Compounds are tested at a single concentration, which is 10^-5 M for most compounds. The reported endpoint is percent growth (GI% or GIPRCNT), where numbers from 0 - 100% represent growth inhibition, and numbers from -100% - 0 represent cell death. For example, a value of 40 represents 60% growth inhibition. A value of 0 means no net growth occurred over the course of the experiment. A value of -40 indicates 40% of cells at the beginning of the experiment died by the end of the experiment. A value of -100 means all cells are dead at the end of the experiment.
NCI-60 Human Tumor Cell Lines Screen was performed using the standard one-dose NCI protocol, which is described in more detail at https://dtp.cancer.gov/discovery_development/nci-60/default.htm.
Compounds with GIPRCNT values below 10 were considered active. Activity score was based on GIPRCNT using the following formula: […]
Score is 0 for GIPRCNT values of 100 or above, 50 for GIPRCNT values of 0, and 100 for GIPRCNT values of -100.

SMILES | growth
Br/C(=N\Nc1nn[nH]n1)c1ccccc1 | 90.6% (inactive)
COc1ccc(/C=C/C(=O)/C=C/c2cc3ccccc3[nH]c2=O)cc1 | 90.9% (inactive)
O=C(Nc1ccc(-n2cc(-c3ccncc3)c(-c3ccc(Cl)c(O)c3)n2)cc1)c1cc(C(F)(F)F)cc(C(F)(F)F)c1 | 94.3% (inactive)
COc1cc(-c2nn(-c3ccc(NC(=O)Nc4cc(C(F)(F)F)cc(C(F)(F)F)c4)cc3)cc2-c2ccncc2)ccc1Cl | 18.4% (inactive)
CCC(CCCN1C(=O)c2ccccc2C1=O)Nc1cc(OC)cc2c(C)ccnc12 (stereo not given) | 88.2% (inactive)
COc1ccc(Cn2cc3c(c2)-c2oncc2CC3)cc1OC | 31.4% (inactive)
COc1cc2c(/C=C3\C(=O)Nc4ccc(Br)cc43)c(Cl)n(C)c2cc1C | 45.1% (inactive)
[2H]c1nc(=Nc2cc(NC(=O)C=C)c(N(C)CCN(C)C)cc2OC)[nH]c(-c2cn(C([2H])([2H])[2H])c3ccccc23)c1[2H] | 75.2% (inactive)
Cn1cnc2nc[nH]c2c1=S | 98.2% (inactive)
O=C(/C=C\c1ccccc1Cl)c1ccccc1 | 86.2% (inactive)
COc1ccc(C2=NN(C(=O)c3cc(-c4ccc(C)cc4)nc4ccccc34)C(c3cc(-c4ccccc4)nn3-c3ccccc3)C2)cc1 (stereo not given) | 83.4% (inactive)
Clc1ccc(N/N=C/c2ccccn2)nc1 | -12.3% (active)
COC1=C(OC)C(=O)c2ccccc2C1=O | 102% (inactive)
C[C@]12C=CC(=O)C=C1[C@@H](F)C[C@@H]1[C@@H]2[C@@H](O)C[C@@]2(C)[C@H]1CC[C@]2(O)C(=O)CO | 90.6% (inactive)
NNC(=S)N1N=C(c2cc3ccccc3o2)CC1c1c[nH]c2ccccc12 (stereo not given) | 69.7% (inactive)
COC(=O)c1ccc2[nH]c(O)c(C(=Nc3ccc(N(C)C(=O)CN4CCN(C)CC4)cc3)c3ccc(N)cc3)c2c1 | 56.5% (inactive)
CC(C)(C)C(=O)OCOP(=O)(OCOC(=O)C(C)(C)C)C1CC(O)N(O)C1=O (stereo not given) | 71.6% (inactive)
N#CCCCCCCCCCCC#N | 111% (inactive)
CCn1cc(C(=O)O)c(=O)c2cc(F)c(N3CCN(S(=O)(=O)c4ccc(Cl)cc4)CC3)cc21 | 60.1% (inactive)
CC(=O)NNC(=O)c1sc(NC(C)=O)nc1C | 93.1% (inactive)

SMILES | growth
CC(O)CCC(C)[N+](=O)[O-] (stereo not given) | 109% (inactive)
CCCCCCCCC(=O)Nc1ccc(O)cc1 | 104% (inactive)
CCCC(=O)Nc1ccccc1C(=O)O | 101% (inactive)
CN1CCN(Cc2ccc(NC(=O)c3cncc(C#Cc4c(N)ncc5ccc(F)cc45)c3)cc2C(F)(F)F)CC1 | 8.85% (active)
COC(=O)c1cc(Nc2ccc(O)c3c2C(=O)c2c([N+](=O)[O-])ccc(O)c2C3=O)cc(C(=O)OC)c1 | 82.5% (inactive)
CCOC(=O)C1=C(C(F)(F)F)NC(=O)NC1CN1C(=O)c2ccccc2C1=O (stereo not given) | 111% (inactive)
O=C1c2cc([N+](=O)[O-])ccc2-c2cc(Cl)c(NC(=O)C(F)(F)F)cc21 | 101% (inactive)
CC(C)OC(=O)c1ccc2n1CCCc1cnc(Nc3ccccc3)nc1-2 | 84.4% (inactive)
COc1cc(/C=C/C(=O)c2ccc(F)cc2)ccc1OCCCCOc1cc2c(cc1OC)C(=O)N1CCCC1C=N2 (stereo not given) | -8.87% (active)
Cc1ccc(OCCn2ccc(=O)n(CCOc3ccc(Cl)cc3C(=O)c3cc(C)cc(C)c3)c2=O)cc1 | 62.9% (inactive)
CC1(C)NC(=S)NC1=O | 99.6% (inactive)
COC(=O)CC(=O)C(=O)OC | 97.7% (inactive)
O=S(=O)(Cc1cccc2c(CS(=O)(=O)c3ccc(Cl)cc3)cccc12)c1ccc(Cl)cc1 | 107% (inactive)
O=C1CSC(c2ccccc2Cl)N1c1nnc(-c2ccncc2)o1 (stereo not given) | 93.9% (inactive)
Cc1c(C(N)=O)sc2c1c(=O)n(Cc1ccccc1)c1nnc(S(C)(=O)=O)n21 | 96.2% (inactive)
CCC(C)C1NC(=O)C(CCCCN)NC(=O)C(CCCCN)NC(=O)C(CC(C)C)NC(=O)C(CCCCN)NC(=O)C(C(C)CC)NC(=O)C(C(C)C)NC(=O)C(C(C)CC)NC(=O)C(CCCCN)NC(=O)C(CCCCN)NC(=O)C(C)NC(=O)C(CCCCN)NC(=O)C(CC(C)C)NC1=O (stereo not given) | 46.8% (inactive)
COc1ccc(Nc2c3ccccc3nc3ccccc23)cc1 | 6.97% (active)
O=C(/C=C1\C(=O)N(Cc2ccccc2)c2ccccc21)c1ccc(OCCN2CCCCC2)cc1 | 84.6% (inactive)
CCOC(=O)C1=C(c2ccccc2)NC(=O)NC1CN1C(=O)c2ccccc2C1=O (stereo not given) | 105% (inactive)
COc1ccc(C2=C/C(=C\c3ccc(Cl)cc3)C(=O)NN2C(=S)NN)cc1 | 87.6% (inactive)

From PubChem BioAssay (NCI)
